Out of some 31,000 sequences screened, about 1,400 (4.5%) were called active.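 The calls were made as follows: active = median seed-adjusted z-score above 1 or below -1; inactive = the rest.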 The full list was thinned out, with actives kept by preference.

The source of these data is PubChem BioAssay AID1347426 (Functional Genomics Laboratory (NCATS/FGL), 2020).

The nature of the test: Novel Modifiers of Survival Motor Neuron (SMN) Protein: Gene Identification via Genome-wide siRNA Screen. The following applies: HEK293T SMN2-luciferase reporter, siRNA knockdown, 72 h; actives lie on both sides. The gist of the method: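 Each of three siRNAs per gene is reverse-transfected (1 pmol) into reporter HEK293T cells whose luciferase output tracks SMN protein level. After 72 h culture, ONE-Glo luminescence is control-normalized, log10-transformed and MAD-standardized; Common Seed Analysis deprioritizes seed-driven hits.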
On to AGACUUUGUUGUUACACUUTT against SYPL1, for which the median seed-adjusted z-score is -0.457 (inactive). Turning to GCUGGUUUAUUUAACUCGATT against E2F6, the median seed-adjusted z-score was -0.299 (inactive). The result for UAAUGACCCUAUCUAUAAATT against UGT2B17 reads -0.0203 (inactive). Next, CAAGAGCACCGGUAAGGAATT against HSPA2: -0.0343 (inactive); CCAACUACCUGAACGAUGATT against U2AF2: 2.14 (active).

For the sequence UGAAGAACCUGGACGCCAATT against CCL24, the median seed-adjusted z-score is 0 (inactive).

As for CUUCCAUGCCUUUGACCUATT against CDCP2, the median seed-adjusted z-score is 0.0708 (inactive).

In the case of GCUUUGACCUUCUUAGCAATT against SMARCAL1, the median seed-adjusted z-score is -0.145 (inactive).

GGACCGCAGCAAUGACAUUTT against SH3KBP1: the median seed-adjusted z-score is -0.34 (inactive). Next, UAACCGAUUUGAUAUGAAUTT against ANKRA2: 1.26 (active); GAACGGGUAUGUGGAGAUATT against INHBA: 0.361 (inactive); GAAAGACACUGGGACUCGATT against SNRNP35: 0.172 (inactive). As for GAAACCAUCGGGAAGAUUUTT against VWA2, the median seed-adjusted z-score was 0.584 (inactive). As to GCCCUCCUGUGCAACCAUATT against SPRR2G, the median seed-adjusted z-score is 0.358 (inactive). In the case of GGACCAGACAACGAACUGATT against RNF135, the median seed-adjusted z-score was 0.581 (inactive).

As to CCUUACCUGUAAACAGAGATT against ESR2, the median seed-adjusted z-score was -1.1 (active). Next, GCACCUUCCGCGUCAUGUUTT against BTBD2: 0.0303 (inactive); GGACCAUUGGUGAUGAGAATT against CD36: -0.000845 (inactive); CAAGGAGCAGGGAUAUGAATT against ADAP2: -1.1 (active). Next, GGACUGAUUGGACUCCCAUTT against TNFRSF11A: -0.0833 (inactive). Turning to GGAGAUUCAUUCUAACCAUTT against ADAMTS19, the median seed-adjusted z-score is -0.39 (inactive). The result for GGAUACAUUAAGCUAAUAATT against PRMT3 reads 0.00875 (inactive); that for GGAACUACCAUGCAGGCUATT against ATP6V0B, 0 (inactive). For AGAUCUCGUGGUUCUGGAATT against RPUSD1, the median seed-adjusted z-score is 0.327 (inactive). With GCAUCGUCACUGUCAUGAATT against ITPR3, the median seed-adjusted z-score was -1.28 (active). For GCAACUACGUUGACUUCUATT against CTNND2, the median seed-adjusted z-score was -0.0491 (inactive). The result for CGAGCCCAAGGAACAUGAATT against NKX2-3 reads -0.2 (inactive). The result for UUACUUUCCUAGUAAGCAATT against GNA12 reads 0.598 (inactive); that for GGUCACGGAUUGCUUUUUATT against DUS1L, 0.0698 (inactive). Regarding AGUGGAUUGUAGACAUGGATT against UBE2W, the median seed-adjusted z-score was -0.655 (inactive). Turning to GAACUUUGAUGACGAGUGATT against RAD23A, the median seed-adjusted z-score is -1.13 (active).

As for CCAGUACACUUUUGUCUGATT against CDC5L, the median seed-adjusted z-score was -0.628 (inactive). Turning to GGAAGGCAUUACUCACUUATT against SIRT3, the median seed-adjusted z-score is -0.341 (inactive). With CAUUGAGACCUAUCUGCUATT against MYH11, the median seed-adjusted z-score is 0 (inactive). The result for GGACCCAAUCAACUCAAUATT against SS18 reads 0.34 (inactive). On to GGUUUGAAGGGUUGACUCATT against STK38L, for which the median seed-adjusted z-score is 0.079 (inactive).

GAUCUACCGAAUACAAGAATT against GPR171: the median seed-adjusted z-score was -0.449 (inactive).

As to GGGAAUAUCUCUUCCGACATT against ACTL7A, the median seed-adjusted z-score is 1.1 (active).

Consider GCUCAUAGGUAAGAAUUGUTT against NUBP1, for which the median seed-adjusted z-score was -0.0975 (inactive).

For the sequence GAUGUAAACCCUGAACUAATT against CSRP2, the median seed-adjusted z-score is -0.829 (inactive). Next, GGAGGUAUCUAACAAGAUUTT against LPO: 0.201 (inactive). Next, GGCUAUCUGCUGAAGCGCATT against RASAL1: -0.089 (inactive). For the sequence GCUUAUACAUUCCGAUGAATT against PTPRZ1, the median seed-adjusted z-score is 1.73 (active). Turning to GGAUGAGAACAUUAAAACATT against COQ3, the median seed-adjusted z-score was 0.426 (inactive). Next, CCUAUACUGUGGGCUAUAATT against STARD4: 0.173 (inactive); CAGCCCAAGUGUCGCCUUATT against PAX9: -1.16 (active).

For ACAAUGAAGUUCUCCCUGATT against PCGF1, the median seed-adjusted z-score was 0.508 (inactive). The result for ACGGCUCUGUGGACACAGATT against GPR78 reads 0.607 (inactive); that for CUAGAUAUCGUGGACCUCATT against PYDC1, -1.44 (active). The result for AAGUCUCAUUCGUGGUUGATT against ST6GALNAC6 reads 0.367 (inactive); that for CAACUUUGAGGUAAAGUCATT against PRPF19, -0.485 (inactive); that for UGAGCACAAUCAAGUCUAATT against BRD4, 1.13 (active). Next, CAACUACACUGUCAACUACTT against DTX2: 0.0597 (inactive); GGUCCGAUGUUACGUCUAATT against TIGD4: -0.553 (inactive). Consider GCUGCGAAAGGAUCUCAAATT against UBE3B, for which the median seed-adjusted z-score was 0.0972 (inactive).

Take CAGCUGUUGUUGAGCGAAUTT against CASP2: the median seed-adjusted z-score is 0.421 (inactive).

Turning to CAGGUGCUUCGUUUCCUGATT against ARHGAP1, the median seed-adjusted z-score is -1.14 (active). The result for GCCCUGGGUGGAUACUUGATT against PIM3 reads -1.01 (active). The result for GAAAAACGGUGACCGUCAATT against MYO9B reads -0.0287 (inactive); that for CCACUGAAUAUGUGCAGAATT against FBP2, 0 (inactive); that for CCACGCACAUACUAUCAAATT against HIVEP1, 0.532 (inactive). Next, CUCCUGAGAUAAUAAUGAATT against RFC3: 0.733 (inactive). As for GGGAAGAACAGAAUACUGATT against ZNF563, the median seed-adjusted z-score is 0.00283 (inactive).

As to GAAAUGCGAGCUGAACAUATT against CMAS, the median seed-adjusted z-score is -0.491 (inactive). Next, GCAUGGAUGCUUCUAGACATT against AKAP9: -1.22 (active).

Regarding GAAUCAAGAAUUAAAGACATT against PIPOX, the median seed-adjusted z-score was 1.06 (active).

With GGGACAUCCUUUCCGGAAATT against NDUFS3, the median seed-adjusted z-score was -0.54 (inactive). In the case of CAAUCGAACGUAAACAACATT against ADD3, the median seed-adjusted z-score is 0.0741 (inactive). Next, GAAGCAAUCUGGGAAGAGATT against MOCS3: -0.496 (inactive).
